# Hits are enriched below; roughly 3% of the tested compounds scored in any of these assays.
# CHT PAM: human CHT allosteric activation. CHT-expressing cells, membrane potential dye, choline EC20; active compounds read high; LV-AA mutant CHT in HEK293 cells. AID 488977. actives 0.49% (n = 310,000). B-score at 10 µM;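 active means initial fluorescence not abnormally high and integrated response B-score, plate-corrected, over 3 SD above library mean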
# Target sequence (Q9GZV3 whole entry, looked up): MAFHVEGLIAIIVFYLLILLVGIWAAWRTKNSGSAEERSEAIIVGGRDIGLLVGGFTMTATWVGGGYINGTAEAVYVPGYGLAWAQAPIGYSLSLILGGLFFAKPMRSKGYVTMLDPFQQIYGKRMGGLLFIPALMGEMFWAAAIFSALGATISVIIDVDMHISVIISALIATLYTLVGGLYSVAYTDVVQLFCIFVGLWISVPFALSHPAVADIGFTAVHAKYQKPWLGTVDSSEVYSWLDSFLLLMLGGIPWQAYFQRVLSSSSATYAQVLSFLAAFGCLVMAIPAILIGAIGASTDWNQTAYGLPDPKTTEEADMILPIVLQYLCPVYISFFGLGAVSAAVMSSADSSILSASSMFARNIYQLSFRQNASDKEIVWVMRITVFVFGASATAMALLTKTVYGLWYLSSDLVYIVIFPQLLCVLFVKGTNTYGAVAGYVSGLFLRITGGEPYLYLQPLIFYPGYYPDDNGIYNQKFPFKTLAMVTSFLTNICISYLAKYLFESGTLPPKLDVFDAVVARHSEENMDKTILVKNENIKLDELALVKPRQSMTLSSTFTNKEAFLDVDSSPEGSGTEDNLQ
# NLRP3 yeast inh: NALP3 inhibition in yeast | Yeast reconstituted NLRP3/ASC/caspase-1, beta-gal luminescence, 24 h | inhibition, % at 10 µM | AID 2825 | actives 0.39% (n = 330,000);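 active means inhibition of 50% or more; inactive means inhibition below 50%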;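 further: plate controls were induced DMSO wells for no effect and uninduced yeast grown without galactose for full effect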
# CHT inh: inhibitors of human choline transporter CHT | Q9GZV3 | CHT-expressing cells, membrane potential dye, choline response; active compounds read low | B-score at 10 µM | actives 0.86% (n = 310,000) | AID 488975;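 active means B-score over 3 SD under the library average, and starting fluorescence ratio not unusually high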;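 further: choline stimulus applied at its EC90 after an EC20 pre-addition; B-score computed on integrated fluorescence ratio after choline addition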
# Mot1-301 SUMO: inhibitors of SUMOylation pathway: yeast Mot1-301 growth rescue | S. cerevisiae Mot1-301 growth rescue, ATP luminescence, 38.5C; percent above DMSO median, 100 means doubled | actives 1% (n = 320,000) | growth rescue, % at 18.8 µM;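 active means every valid replicate shows activation above 250% relative to neutral control wells; inactive means the rest, any valid replicate at or below 250%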;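 further: OY570 slx delta 5 strain wells were the positive control but not used for scaling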
# NALP1 inh: inhibitors of NALP1 inflammasome in yeast; S. cerevisiae NALP1/ASC/caspase-1 growth, X-gal OD620, 72 h; inhibition, % at 10 µM; actives 0.61% (n = 280,000); in the data active means inhibition mostly above about 24%, no sharp cut-off; inactive means mostly below about 32%
# Bfl-1 A1 inh: inhibitors of the anti-apoptotic protein A1, read as caspase activation; MEF A1-2A-BIM cells, Caspase-Glo 3/7 luminescence, 3 h; percent of clofoctol response, vehicle zero; caspase activation, % (test concentration not listed); actives 0.066% (n = 330,000);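 active means over half of replicate activation scores above 10%, or exactly half above 10 with the replicate mean above 10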
# CHT activ conf: human CHT activation, confirmatory screen | CHT-expressing cells, membrane potential dye fluorescence (FDSS); % of choline EC20–EC90 response window; HEK293 expressing CHT LV-AA mutant; choline added at its EC20 | actives 91% (n = 2,500) | activation, % at 10 µM | shares compounds with CHT PAM;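 active means primary screen active, with duplicate mean activation above negative control mean plus 3 SD, cut at about 11% in these data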
# HEK293 MP dye: counter-screen for CHT activators: effect in parental HEK293 cells; shares compounds with CHT PAM; membrane potential dye fluorescence (FDSS); measured after EC20 choline addition; ratio readout change at 10 µM, hits read low; actives 62% (n = 2,500); AID 623908;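 active means duplicate-averaged ratio beyond 3 SD from buffer wells, up or down, though filed actives are nearly all decreases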
# * marks the source's active call; other numbers are inactive results; i = inactive; u = inconclusive; x = no result given.
SMILES,CHT PAM,NLRP3 yeast inh,CHT inh,Mot1-301 SUMO,NALP1 inh,Bfl-1 A1 inh,CHT activ conf,HEK293 MP dye
Cc1cccc(C)c1OCC(=O)NNC(=O)CCCn1c(=O)oc2ccccc21,x,-4,x,-9,x,0,x,x
Nc1sc(-c2ccccc2)n[n+]1Cc1cccc2cccnc12,7.8*,20,i,92,x,0,12*,i
c1ccc(-c2ccnc3ncnn23)nc1,i,16,i,-15,22,0,x,x
CCOC(=O)c1c(NC(=O)CSc2nc3ccccc3o2)sc(C(C)=O)c1C,9.1*,15,i,7,17,0,12*,i
CCN1CCCC1CNC(=O)COc1cc(=O)n(C)c2ccccc12 (configuration not stated),7.2*,-2,i,3,-1,0,43*,-39*
O=C(NCCCN1CCN(CCCNC(=O)c2cccc(Cl)c2)CC1)c1cccc(Cl)c1,i,12,i,11,28,1,28*,i
Cc1ccc(C)c(OCCC(=O)OCC(=O)Nc2ccc(Cl)cn2)c1,i,21,i,-19,x,0,x,x
CC(=O)N1CCN(c2ccccc2NC(=O)COc2cc(C)ccc2C(C)C)CC1,10*,8,i,2,-2,0,44*,i
Cc1nc2ccc(Cc3ccc4nc(C)[nH]c4c3)cc2[nH]1,7.5*,13,i,x,3,-2,59*,-54*
O=C(c1cc([N+](=O)[O-])ccc1N1CCCCC1)N1CCc2ccccc21,i,3,i,11,19,1,35*,i
Cc1cc(NC(=O)CSc2ccc3nnc(-c4cccnc4)n3n2)no1,9.3*,21,i,-9,-11,0,49*,-42*
COc1cc(C2C(C#N)=C(N)Oc3cc(N)ccc32)cc(OC)c1OC (configuration not stated),7.7*,15,i,-21,23,2,40*,i
Cc1c(OCc2ccc(C(=O)O)o2)ccc2c3c(c(=O)oc12)CCC3,i,8,i,10,10,-3,39*,-25*
C/C(=N/NC(=O)c1cnccn1)c1ccncc1,6.4*,11,i,17,-9,0,49*,-40*
C[C@H](CO)N1C[C@H](C)[C@@H](CN(C)S(=O)(=O)c2ccccc2)Oc2c(NC(=O)CCC(F)(F)F)cccc2C1=O,x,15,x,0,x,1,x,x
COC(=O)c1ccc(COC(=O)CNC(=O)c2ccc(C)s2)cc1,x,7,x,7,x,-2,x,x
CC(C)CCn1c(Oc2ccc(Cl)cc2)nc2c1c(=O)n(C)c(=O)n2C,i,5,i,x,0,0,25*,i
CC(C)Cc1ccc(C(C)C(N)=NCCc2ccccc2)cc1 (configuration not stated),13*,19,i,-1,15,0,6,i
O=C(COC(=O)C1CCC1)NCc1ccc(Cl)cc1Cl,i,6,i,10,x,1,x,x
CNC(=O)Cn1c(C)cc(=O)c2cccc(C)c21,10*,18,i,-4,-2,0,63*,-73*
CCCc1nc2c(C)ccc(C)c2c(N)c1CC,i,10,i,-12,39,1,55*,-52*
COc1ccc(OC)c(NC(=O)CSc2ccc(-c3cccnc3)nn2)c1,i,21,i,-5,2,u,x,x
COc1ccc(S(=O)(=O)N(C)C[C@H]2Oc3ccc(NC(=O)Nc4c(C)noc4C)cc3C(=O)N([C@H](C)CO)C[C@@H]2C)cc1,x,8,x,-9,x,4,x,x
c1ccc(C[n+]2cccc3c4ccccc4ccc32)cc1,6.4*,6,i,2,16,1,77*,-75*
CCOc1ccc(C(=O)NC2CC(=O)N(c3ccc4c(c3)OCCO4)C2)cc1 (configuration not stated),i,20,i,8,x,1,x,x
SMILES,CHT PAM,NLRP3 yeast inh,CHT inh,Mot1-301 SUMO,NALP1 inh,Bfl-1 A1 inh,CHT activ conf,HEK293 MP dye
COc1ccc(-c2c[n+](CC(=O)c3cccs3)c3n2CCC3)cc1,i,11,i,145,2,0,44*,-31*
Nc1c(C(=O)NCc2ccc3c(c2)OCO3)c2nc3ccccc3nc2n1CCCN1CCOCC1,7.4*,6,i,-2,16,1,12*,i
CCc1ccc(Nc2n[n+](-c3ccccc3)c(-c3ccc(OCc4ccccc4)cc3)s2)cc1,17*,17,i,-14,-5,-1,2,i
Cc1ccc(N=Cc2cc(Br)cc(Cl)c2O)cc1,i,23,i,77,-12,0,x,x
CCc1ccccc1NC(=O)NC1CCCCCCC1,i,21,i,70,-9,1,x,x
O=[N+]([O-])c1cccc(NNS(=O)(=O)c2ccccc2F)c1,i,20,i,177,17,0,x,x
CCC(C)NS(=O)(=O)c1cc2c3c(c1)CCN3C(=O)CC2 (configuration not stated),i,-2,i,8,25,0,x,x
COc1ccc(C(=O)C(C)[n+]2ccc(C)c3ccccc32)cc1[N+](=O)[O-] (configuration not stated),6.5*,15,i,17,6,0,43*,-40*
Cc1nn2c3ccccc3n(CCN3CCCCC3)c2nc1=O,7.1*,6,i,x,9,1,39*,-42*
COc1ccc(Cl)cc1N1C(=NC(=O)C2CCCCC2)SC2CS(=O)(=O)CC21 (configuration not stated),i,4,i,53,22,0,x,x
CS(=O)(=O)N(CC(=O)Nc1ccccc1C(=O)N1CCCC1)c1ccccc1Br,i,9,i,3,14,0,x,x
COc1ccc(NC(=O)CN(C)C(=O)C2(c3ccccc3)CCCC2)cc1,x,0,x,28,x,1,x,x
CCOc1ccc(OCCCC(=O)Nc2cc(Cl)ccc2-n2cncn2)cc1,x,23,x,-6,x,0,x,x
